From the supplement of paper PMC6897291

Tested on: RIVA
Assay: growth inhibition by drug alone (1 - RLU/untreated control) (fraction); higher = stronger inhibition
Conditions: 177Lu-lilotomab satetraxetan 0 ug/ml
Experimental: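 RIVA (RI-1) ABC-DLBCL cells were pretreated or not for 18 h with 0.5 ug/ml 177Lu-lilotomab satetraxetan (600 MBq/mg), washed and seeded (3000 cells/well) on 384-well plates pre-printed with the Selleck Cambridge Cancer Compound library. Viability was read by RealTime-Glo luminescence on days 3-6 after seeding. Effect = 1 - RLU/mean RLU of the 48 untreated no-drug control wells per plate; Bliss score = (M-E)/(1-Fa).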

## COc1cc2ncnc(Nc3ccc(F)c(Cl)c3)c2cc1NC(=O)/C=C/CN1CCCCC1
10 nM, time (day): 3
  growth inhibition by drug alone: -0.299
10 nM, time (day): 4
  growth inhibition by drug alone: -0.339
10 nM, time (day): 5
  growth inhibition by drug alone: -0.376
10 nM, time (day): 6
  growth inhibition by drug alone: -0.409
100 nM, time (day): 3
  growth inhibition by drug alone: -0.261
100 nM, time (day): 4
  growth inhibition by drug alone: -0.3
100 nM, time (day): 5
  growth inhibition by drug alone: -0.331
100 nM, time (day): 6
  growth inhibition by drug alone: -0.346

## C[C@@H](Oc1cc(-c2cnn(C3CCNCC3)c2)cnc1N)c1c(Cl)ccc(F)c1Cl
10 nM, time (day): 3
  growth inhibition by drug alone: 0.00835
10 nM, time (day): 4
  growth inhibition by drug alone: 0.0307
10 nM, time (day): 5
  growth inhibition by drug alone: -0.0637
10 nM, time (day): 6
  growth inhibition by drug alone: -0.409
100 nM, time (day): 3
  growth inhibition by drug alone: -0.398
100 nM, time (day): 4
  growth inhibition by drug alone: -0.211
100 nM, time (day): 5
  growth inhibition by drug alone: -0.28
100 nM, time (day): 6
  growth inhibition by drug alone: -0.62

## COc1ccc(COc2cc3oc(=O)c4cc(C(C)O)ccc4c3cc2OC)cc1 (stereo not given) [Palomid 529]
10 nM, time (day): 3
  growth inhibition by drug alone: 0.0296
10 nM, time (day): 4
  growth inhibition by drug alone: 0.0604
10 nM, time (day): 5
  growth inhibition by drug alone: -0.0136
10 nM, time (day): 6
  growth inhibition by drug alone: -0.281
100 nM, time (day): 3
  growth inhibition by drug alone: -0.0737
100 nM, time (day): 4
  growth inhibition by drug alone: -0.0625
100 nM, time (day): 5
  growth inhibition by drug alone: -0.0557
100 nM, time (day): 6
  growth inhibition by drug alone: -0.118

## CC(C)C[C@@H](C(=O)N[C@H](C(=O)OC1CCCC1)c1ccccc1)[C@H](O)C(=O)NO [Tosedostat (CHR2797)]
10 nM, time (day): 3
  growth inhibition by drug alone: 0.0304
10 nM, time (day): 4
  growth inhibition by drug alone: 0.0133
10 nM, time (day): 5
  growth inhibition by drug alone: 0.000967
10 nM, time (day): 6
  growth inhibition by drug alone: -0.0544
100 nM, time (day): 3
  growth inhibition by drug alone: -0.208
100 nM, time (day): 4
  growth inhibition by drug alone: -0.212
100 nM, time (day): 5
  growth inhibition by drug alone: -0.221
100 nM, time (day): 6
  growth inhibition by drug alone: -0.3

## O=C(CCCCCCC(=O)Nc1ccccc1)NO [Vorinostat (SAHA)]
10 nM, time (day): 3
  growth inhibition by drug alone: -0.119
10 nM, time (day): 4
  growth inhibition by drug alone: -0.189
10 nM, time (day): 5
  growth inhibition by drug alone: -0.294
10 nM, time (day): 6
  growth inhibition by drug alone: -0.432
100 nM, time (day): 3
  growth inhibition by drug alone: -0.132
100 nM, time (day): 4
  growth inhibition by drug alone: -0.192
100 nM, time (day): 5
  growth inhibition by drug alone: -0.199
100 nM, time (day): 6
  growth inhibition by drug alone: -0.285
